The values that follow come from PubChem BioAssay (NCI).

Structures are written as SMILES. Compounds without any hit were thinned out: in the full panel of roughly 83,000, 20% have a hit.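 Method: cells in 96-well plates; compound added at one concentration; 48 h incubation; percent growth measured; values under 10 scored active.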 A number with no mark means an inactive call. Activity calls are given as the source filed them.

The subject of this experiment is NCI-H322M lung. In words: NCI-60 one-dose screen, 48 h (100 = growth as untreated, 0 = no growth, -100 = all killed). To be noted: 10 µM unless noted.
On to `O=c1[nH]ccc2c(S(=O)(=O)N3CCCNCC3)cccc12`, for which the growth was 29.6%.

As for `CC1(C=O)NC(=O)NC1=O` (stereo not drawn), the growth was 102%. For the compound `Cc1ccc(NC(=O)c2ccc(CN3CC[C@H](N(C)C)C3)c(C(F)(F)F)c2)cc1Nc1nccc(-c2cncnc2)n1`, the growth is 26.2%.

For the compound `O=C(Nc1cccc(Cl)c1)Nc1ncc(CCNc2ncnc3ccsc23)s1`, the growth is 55.5%.

Consider `Cn1ccnc1C(=O)/C=C/c1ccc(CC(=O)Nc2ccc(Br)cc2)cc1`, for which the growth is 6.4% (active). On to `CNC(=O)c1nn(C)c2c1C(C)(C)Cc1cnc(Nc3ccc(N4CCN(C)CC4)cc3)nc1-2`, for which the growth was 15.1%. Turning to `COc1cccc2cc(-c3nc(C4CCC(C(=O)O)CC4)n4ncnc(N)c34)[nH]c12` (stereo not drawn), the growth is 9.76% (active). With `CNc1ncc2cc(-c3cc(NC(=O)NCCC(C)(C)C)c(F)cc3C)c(C)nc2n1` the figure was 4.99% (active); with `Cc1cc(C(=O)Nc2cc(Oc3ccc4nc(NC(=O)C5CC5)cn4n3)ccc2C)n(C)n1`, 15.8%; with `O=C(Cc1ccc(/C=C/C(=O)c2ncc[nH]2)cc1)Nc1ccc(Br)cc1`, 58.1%. `CCc1ccc(C2=C(O)C(=O)C(c3ccc(CC)cc3)=C(O)C2=O)cc1`: the growth was -19.6% (active).

For `CNC(=O)c1cccc2cc(Oc3ccnc4cc(OCC5(N)CC5)c(OC)cc34)ccc12`, the growth was 74.3%. For the compound `CCCCN1CCCC[C@@H]1C(=O)N[C@H](C(=O)N(C)[C@H](CCc1nc(C(=O)N[C@@H](Cc2ccccc2)C[C@H](C)C(=O)OC)cs1)C(C)C)C(C)C`, the growth is 75.6%.
